Test results as given in PubChem BioAssay (NCATS).
Results filed as inconclusive are left out. Activity calls are given as the source filed them. Unless noted, calls follow the shape of the dose curve; as a rule, active = well fitted curve in the direction sought with a large enough effect; inconclusive = small, poorly fitted or top-dose-only effect, or another doubt; inactive = no such curve, though single readings can be large; an effect the other way counts as inactive or inconclusive.

Key:
[1] = Primary qHTS for inhibitors of MERS-S pseudo-typed particle cell entry (AID 1479149; calls by dose curve; also: nearly all actives have a fitted effect of over 60% in size); settings: outcome: dose series up to 57.1 µM unless noted
[2] = Primary qHTS for Vero E6 cytotoxicity: counterscreen for inhibitors of SARS-S pseudo-typed particle cell entry (AID 1479150; calls by dose curve)
[3] = Cytotoxicity counterscreen for inhibitors of SARS-CoV-2 cell entry (AID 1645845; calls by dose curve; also: nearly all actives have a fitted effect of over 50% in size); settings: outcome: dose series up to 57.1 µM unless noted
Method in brief: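 48 h compound treatment (after 1 h preincubation), HEK293-ACE2 cells, 37 C/5% CO2; ATP luminescence endpoint; normalized to cell wells and media blanks.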

[4] = Primary qHTS to identify inhibitors of SARS-CoV-2 cell entry (AID 1645846; calls by dose curve; also: nearly all actives have a fitted effect of over 45% in size); settings: activity change, negative = inhibition: at 57.1 µM (top of the series) unless noted
Method in brief: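 Inhibition of spike-mediated entry was scored in human ACE2-transfected Expi293F cells. Particles were MLV-pseudotyped with Wuhan-Hu-1 S carrying a 19-aa C-terminal deletion; signal was luciferase after two days, scaled between spike PP and fusion-protein-free PP.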

[5] = Primary qHTS for inhibitors of La Crosse Virus (LACV) - induced cell death in SH-SY5Y cells (AID 1508616); also: potency is read from the fitted curve at half-maximal effect;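 as to activity change: top concentration of the series differs between compounds; higher means more rescue of cells from virus-induced death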
Method in brief: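 SH-SY5Y cells (6000/well) plated 24 h, then given compounds by pin transfer and LACV at 0.01 MOI for 6 days at 37C. Viability measured by ATPLite luminescence, normalized to infected DMSO and uninfected DMSO.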

[6] = biological target: Calcium and integrin-binding protein 1 (Homo sapiens) (UniProt Q99828); assay: Validation qHTS for Identification of Calcium Integrin Binding protein 1 (CIB1) Competitor (AID 1508618)
Method in brief: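 Fluorescence polarization with 1 uM CIB1-GST and 100 nM FITC-alphaIIb peptide in HEPES pH 7.4, NaCl, 5 mM CaCl2, Tween20. Compounds at up to 114 uM final, preincubated with protein 15 min; read after 15 min more at RT.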

[7] = Counterscreen qHTS for small molecule stabilizers of the endoplasmic reticulum resident proteome: GLuc-NoTag assay (AID 1508627);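 also: SH-SY5Y cells given compound then 100 nM thapsigargin to empty ER calcium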
Method in brief: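 Luminescence of Gaussia luciferase secreted into the medium (coelenterazine, 0.07x final, unlysed cells) was the read-out. Human SH-SY5Y neuroblastoma cells constitutively secreting untagged GLuc received compound for 19 h, then 100 nM thapsigargin for 4 h.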

[8] = Confirmatory qHTS for small molecule stabilizers of the endoplasmic reticulum resident proteome: Secreted ER Calcium Modulated Protein (SERCaMP) assay (AID 1508628); also: potency is read from the fitted curve at half-maximal effect; nearly all actives have a fitted effect of over 40% in size
Method in brief: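 SH-SY5Y cells stably expressing GLuc-SERCaMP, treated 16 h with compound (primary 1.53, 7.67, 38.3 uM; confirmation 11 concentrations, up to 76.6 uM), then 100 nM thapsigargin for 4 h. Secreted Gaussia luciferase in medium read by coelenterazine luminescence.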

Papain (Carica papaya) = Papain (Carica papaya) (UniProt P00784); assay: Primary qHTS assay for inhibitors of the protease papain (AID 1645873);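 also: papain turnover of Z-FR-AMC read as the AMC fluorescence gain over 10 min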
[9] = Primary qHTS for small molecule stabilizers of the endoplasmic reticulum resident proteome: Secreted ER Calcium Modulated Protein (SERCaMP) assay (AID 1508630)
Method in brief: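 GLuc-SERCaMP-expressing SH-SY5Y cells, pretreated 16 h with compound, are challenged with thapsigargin to empty ER calcium stores; after 4 h, coelenterazine is added directly to the medium and luminescence is imaged.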

[10] = biological target: N-terminal Xaa-Pro-Lys N-methyltransferase 1 (Homo sapiens) (UniProt Q9BV86); assay: Confirmatory qHTS for Inhibitors of N-terminal methyltransferase 1 (NTMT1): MTaseGlo Assay (AID 1645874); also: nearly all actives have a fitted effect of over 65% in size; also: potency is read from the fitted curve at half-maximal effect;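 as to activity change, negative = inhibition: luminescence from SAH made as NTMT1 methylates SPKRIA peptide using SAM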
Method in brief: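 NTMT1 (125 nM) preincubated 15 min with compound and 100 uM SAM, then 1 uM SPKRIA peptide added for 30 min at room temperature. SAH detected by MTase-Glo luminescence; normalized to no-enzyme and DMSO controls, fitted to 4-parameter Hill.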

Calcium and integrin-binding protein 1 (Homo sapiens), sequence (Q99828 whole entry, looked up): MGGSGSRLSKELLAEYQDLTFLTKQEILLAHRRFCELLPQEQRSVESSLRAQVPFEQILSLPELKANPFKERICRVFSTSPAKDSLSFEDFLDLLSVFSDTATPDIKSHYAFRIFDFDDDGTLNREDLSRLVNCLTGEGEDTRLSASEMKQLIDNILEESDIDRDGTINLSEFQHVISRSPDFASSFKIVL
Papain (Carica papaya), sequence (P00784 whole entry, looked up): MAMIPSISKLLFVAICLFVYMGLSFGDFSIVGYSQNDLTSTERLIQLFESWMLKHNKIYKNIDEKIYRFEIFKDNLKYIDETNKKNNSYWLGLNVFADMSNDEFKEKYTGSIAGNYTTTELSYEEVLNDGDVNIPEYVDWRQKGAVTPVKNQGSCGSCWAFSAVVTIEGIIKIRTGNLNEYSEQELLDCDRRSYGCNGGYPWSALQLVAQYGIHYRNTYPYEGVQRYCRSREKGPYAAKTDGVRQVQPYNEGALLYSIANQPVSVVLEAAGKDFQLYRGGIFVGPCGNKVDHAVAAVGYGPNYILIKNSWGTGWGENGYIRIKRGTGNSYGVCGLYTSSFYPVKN
N-terminal Xaa-Pro-Lys N-methyltransferase 1 (Homo sapiens), sequence (Q9BV86 whole entry, looked up): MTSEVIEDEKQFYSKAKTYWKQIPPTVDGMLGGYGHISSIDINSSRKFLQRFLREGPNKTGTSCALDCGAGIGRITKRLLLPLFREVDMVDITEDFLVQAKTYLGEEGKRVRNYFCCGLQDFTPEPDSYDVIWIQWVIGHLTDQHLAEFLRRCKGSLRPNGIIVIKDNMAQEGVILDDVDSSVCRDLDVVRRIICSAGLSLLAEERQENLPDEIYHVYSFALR

O=[N+]([O-])c1ccccc1
inactive: outcome [1] | Potency [2] | outcome [3]
-19.1%: activity change, negative = inhibition [4]

CCCCC[C@@H](O)C1C(=O)OC(C)[C@H](O)/C=C/C=C/C=C/C=C/C=C(\C)C(O)C(O)C(O)C[C@H](O)C[C@H](O)C[C@H](O)C[C@H](O)C[C@@H]1O (some centres not stated)
inactive: outcome [1] | Potency [2] | outcome [3]
-29.9%: activity change, negative = inhibition [4]

COc1ccc2c(c1)C13CCCCC1C(C2)N(C)CC3 (configuration not stated)
inactive: Potency [5] | Potency [6] | outcome [7] | Potency (Papain (Carica papaya))
active: Potency [8] 2 µM

CN1CC[C@@]2(C)c3cc(OC(=O)Nc4ccccc4)ccc3N(C)[C@@H]12
active: Potency [8] 39.8 µM
inactive: Potency [5] | Potency [6] | outcome [7] | outcome [9]

C[N+]1(C)CCc2cc3c(cc2[C@H]1[C@@H]1OC(=O)c2c1ccc1c2OCO1)OCO3
inactive: Potency [5] | Potency [6] | Potency (Papain (Carica papaya))

C[N+](C)(C)CC#CCN1CCCC1=O
inactive: Potency [5] | Potency [6] | outcome [9] | Potency (Papain (Carica papaya))

NC(=O)CI
active: Potency [10] 12.3 µM
inactive: Potency [5] | Potency [6] | outcome [9] | Potency (Papain (Carica papaya))

CCCN(CCC)[C@H]1CCc2c(F)ccc(O)c2C1
inactive: Potency [5] | Potency [6] | outcome [9] | Potency (Papain (Carica papaya))

O=C1C=CC(=O)C=C1
inactive: Potency [5] | Potency [6] | outcome [9] | Potency (Papain (Carica papaya))

NC(N)=Nc1ccc2[nH]c3c(c2c1)C[C@@]1(O)[C@H]2Cc4ccc(O)c5c4[C@@]1(CCN2CC1CC1)[C@H]3O5
inactive: Potency [5] | Potency [6] | outcome [9] | Potency (Papain (Carica papaya)) | Potency [10]

CC(C)(C)c1o[nH]c(=O)c1CC(N)C(=O)O (configuration not stated)
inactive: Potency [5] | Potency [6] | outcome [9] | Potency (Papain (Carica papaya))

CN1CCc2cc(O)cc3c2[C@H]1Cc1ccc(O)c(O)c1-3
inactive: Potency [6] | Potency (Papain (Carica papaya))
active: Potency [5] 3.98 µM

CC(=O)NBr
inactive: Potency [5] | Potency [6] | outcome [9] | Potency (Papain (Carica papaya))

NC(=O)c1ccc(OCC(O)CN2CC=C(c3ccc(F)cc3)CC2)cc1 (configuration not stated)
inactive: Potency [5] | Potency [6] | outcome [9] | Potency (Papain (Carica papaya))

COc1ccc2c(c1O)-c1cccc3c1[C@@H](C2)N(C)CC3
inactive: Potency [5] | Potency [6] | outcome [9] | Potency (Papain (Carica papaya))

CC12NC(Cc3ccccc31)c1ccccc12 (configuration not stated)
inactive: Potency [5] | Potency [6] | outcome [9] | Potency (Papain (Carica papaya))

CC(C)(O)[C@@H]1C2OC(=O)[C@@H]1[C@]1(O)C[C@H]3O[C@]34C(=O)O[C@H]2[C@]14C (tested in a mixture with another compound)
inactive: Potency [5] | Potency [6] | outcome [9] | Potency (Papain (Carica papaya))

C[N+]1(C)CCOC(O)(c2ccc(-c3ccc(C4(O)C[N+](C)(C)CCO4)cc3)cc2)C1 (configuration not stated)
inactive: Potency [5] | Potency [6] | outcome [9] | Potency (Papain (Carica papaya))

Cc1[nH]c2ccc(O)cc2c1CCN
inactive: Potency [5] | Potency [6] | outcome [9] | Potency (Papain (Carica papaya))

C#CCN[C@H](C)Cc1ccccc1
inactive: Potency [5] | Potency [6] | Potency (Papain (Carica papaya))

CC(N)Cc1c[nH]c2ccc(OCc3cccs3)cc12 (configuration not stated)
inactive: Potency [5] | Potency [6] | Potency (Papain (Carica papaya))

CC(N)[C@H](O)c1ccc(O)c(O)c1 (some centres not stated)
inactive: Potency [5] | Potency [6] | outcome [9] | Potency (Papain (Carica papaya))

CCS(=O)(=O)Nc1cccc(C(=C2CCCCC2)c2cnc[nH]2)c1
inactive: Potency [5] | Potency [6] | outcome [9] | Potency (Papain (Carica papaya))

CC(N)c1cccc(Cl)c1Cl (configuration not stated)
inactive: Potency [5] | Potency [6] | outcome [9] | Potency (Papain (Carica papaya))

C[N+]1(C)CCN(c2ccccc2)CC1
inactive: Potency [5] | Potency [6] | outcome [9] | Potency (Papain (Carica papaya))

CC(C)NP(=O)(NC(C)C)OP(=O)(NC(C)C)NC(C)C
inactive: Potency [5] | Potency [6] | outcome [9] | Potency (Papain (Carica papaya))

COc1ccc(CNC(=O)/C=C/c2ccc3[nH]cc(CCN(C)C)c3c2)cc1
inactive: Potency [5] | Potency [6] | outcome [9] | Potency (Papain (Carica papaya))

NC(CCCCCP(=O)(O)O)C(=O)O (configuration not stated)
inactive: Potency [5] | Potency [6] | outcome [9] | Potency (Papain (Carica papaya))

NCCc1c[nH]c2ccc(C(N)=O)cc12
inactive: Potency [5] | Potency [6] | outcome [9] | Potency (Papain (Carica papaya))

CCCN1CCc2cc(O)cc3c2[C@H]1Cc1ccc(O)c(O)c1-3
inactive: Potency [6] | outcome [9] | Potency (Papain (Carica papaya))
active: Potency [5] 2 µM

NNC(=O)c1ccc(O)cc1
inactive: Potency [5] | Potency [6] | outcome [9] | Potency (Papain (Carica papaya))

Cc1cc([C@@H]2CCCN2C)on1
inactive: Potency [5] | Potency [6] | outcome [9] | Potency (Papain (Carica papaya))

C[C@H](N)Cc1cccc(C(F)(F)F)c1
inactive: Potency [5] | Potency [6] | outcome [9] | Potency (Papain (Carica papaya))
